Inconclusive results are not listed. Calls of active or inactive are those of the source. The calls were made as follows: active = hit-call score of the fitted dose curve at least 0.9, where 1 is the maximum; inconclusive = response in the unintended direction; inactive = score below 0.9.
Target: human Peroxisome Proliferator-activated Receptor alpha (PPARa), PPARA (gene 5465) (UniProt Q07869)
Assay: ATG_hPPARa_EcoTox2: Attagene TRANS-FACTORIAL EcoTox-2 HepG2 Assay for human Peroxisome Proliferator-activated Receptor alpha (PPARa)
Procedure: ATG_EcoTox2 is a cell-based, multiplexed assay created by modifying the existing Attagene TRANS-FACTORIAL system to include a panel of nuclear receptors from some or all the following species: human (Homo sapiens), african clawed frog (Xenopus laevis), rainbow trout (Oncorhynchus mykiss), japanese medaka (Oryzias latipes), and zebrafish (Danio rerio). The ECOTOX2-FACTORIAL format uses HepG2, a human liver cell line, with measurements taken at 24 hours after chemical dosing in a 24-well plate. ATG_hPPARa_EcoTox2 is one of 29 assay components calculated in the ATG_EcoTox2 assay. It is designed to make measurements of mRNA induction, a form of inducible reporter, as detected with fluorescence intensity signals by Reverse transcription polymerase chain reaction (RT-PCR) and Capillary electrophoresis technology.The assay endpoint ATG_hPPARa_EcoTox2 was analyzed in the positive analysis fitting direction relative to DMSO as the negative control and baseline of activity. Using a type of inducible reporter, measures of mRNA for gain-of-signal activity can be used to understand the reporter gene at the transcription factor-level as they relate to the gene PPARa. Furthermore, this assay endpoint can be referred to as a primary readout, because this assay has produced multiple assay endpoints where this one serves a reporter gene function. […]

human Peroxisome Proliferator-activated Receptor alpha (PPARa), PPARA (gene 5465), sequence (Q07869 whole entry, looked up): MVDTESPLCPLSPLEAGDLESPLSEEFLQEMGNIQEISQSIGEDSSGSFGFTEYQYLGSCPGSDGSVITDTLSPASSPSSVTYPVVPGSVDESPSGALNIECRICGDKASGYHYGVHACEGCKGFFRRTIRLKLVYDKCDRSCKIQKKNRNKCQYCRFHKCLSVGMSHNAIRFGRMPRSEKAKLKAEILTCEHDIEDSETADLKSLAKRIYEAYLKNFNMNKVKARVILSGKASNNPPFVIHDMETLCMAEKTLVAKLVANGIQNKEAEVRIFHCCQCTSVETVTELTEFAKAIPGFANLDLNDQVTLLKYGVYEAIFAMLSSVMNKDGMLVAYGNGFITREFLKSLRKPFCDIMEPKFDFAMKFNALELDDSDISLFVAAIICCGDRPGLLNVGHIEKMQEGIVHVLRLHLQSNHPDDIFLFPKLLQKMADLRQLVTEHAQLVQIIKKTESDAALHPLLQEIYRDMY

Row | Compound | AC50
1 | O=S(=O)(O)C(F)(F)C(F)(F)C(F)(F)C(F)(F)C(F)(F)C(F)(F)F | 23 µM (active)
2 | O=C(O)C(F)(F)C(F)(F)C(F)(F)C(F)(F)C(F)(F)C(F)(F)C(F)(F)F | 11.4 µM (active)
